Results from article PMC5540273 (PLoS ONE, 2017).

Assays:
Conditions in all cases: concentration: 1 μM, replicates: in singlicate; n = 1
PHKG1 = tested on: PHKG1
PHKG2 = tested on: PHKG2
PIK3C2B = tested on: PIK3C2B
PIK3C2G = tested on: PIK3C2G
PIK3CA = tested on: PIK3CA
PIK3CB = tested on: PIK3CB
PIK3CD = tested on: PIK3CD
PIK3CG = tested on: PIK3CG
PIK4CB = tested on: T1, PIK4CB
T1 construct: gene PI4KB

PIKFYVE = tested on: PIKFYVE
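Also: KINOMEscan kinase panel screen.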

Row | SMILES | %Inh (PHKG1) [%] | %Inh (PHKG2) [%] | %Inh (PIK3C2B) [%] | %Inh (PIK3C2G) [%] | %Inh (PIK3CA) [%] | %Inh (PIK3CB) [%] | %Inh (PIK3CD) [%] | %Inh (PIK3CG) [%] | %Inh (PIK4CB) [%] | %Inh (PIKFYVE) [%]
1 | COc1ccccc1CNC(=O)c1cc(C(=O)c2ccccc2C)c[nH]1 [GSK364507] | 1 | 0 | 0 | 0 | 0 | 0 | 0 | 0 | 16 | 0
2 | Cl.Oc1ccc(-c2nc(-c3ccccc3)[nH]c2-c2ccncc2)cc1 [SB-428218] | 49 | 0 | 0 | 0 | 0 | 0 | 0 | 0 | 0 | 46
3 | CC(C)(C)c1ccc(C(=O)Nc2cn3cc(Cl)ccc3n2)cc1 | 0 | 0 | 0 | 0 | 0 | 0 | 0 | 0 | 0 | 4
4 | COc1cc2ncn(-c3cc(OCC4CCCO4)c(C(N)=O)s3)c2cc1OC (centres unmarked) [GSK204607] | 0 | 3 | 0 | 0 | 0 | 0 | 0 | 19 | 0 | 0
5 | Cc1csc(-c2nc(Nc3ccncc3)c3ccccc3n2)n1 [GW869640] | 14 | 1 | 37 | 31 | 13 | 50 | 26 | 30 | 57 | 78
6 | CN(C)CCN(C)C(=O)c1cc(-c2ccncc2)c(-c2ccc(Cl)c(O)c2)o1.Cl.Cl [SB-710397] | 0 | 0 | 0 | 0 | 0 | 18 | 40 | 0 | 7 | 47
7 | COc1cc2nccc(Nc3ccc(NC(=O)c4ccc(C)cc4)c(O)c3)c2cc1OC.Cl [GW440132] | 15 | 0 | 100 | 0 | 100 | 0 | 0 | 100 | 0 | 0
8 | COc1ccc(Nc2nccc(-c3cccc(NC(=O)c4cc5cc(F)ccc5[nH]4)c3)n2)cc1 [GSK1229782] | 19 | 0 | 0 | 0 | 0 | 0 | 0 | 2 | 0 | 6
9 | NC(=O)c1nnc2ccccc2c1N | 0 | 10 | 40 | 14 | 40 | 0 | 39 | 44 | 1 | 4
10 | COc1ccc(C2=C(Nc3cccc(C(=O)O)c3)C(=O)NC2=O)cc1 [SB-390765] | 0 | 0 | 23 | 21 | 0 | 40 | 16 | 27 | 22 | 0
11 | COc1ccc(CNC(=O)NC2CCN(c3ccnc(Nc4cc(OC)c(OC)c(OC)c4)n3)C2)cc1 (centres unmarked) [GSK1379748] | 0 | 31 | 0 | 0 | 0 | 0 | 3 | 0 | 46 | 6
12 | Cc1cccc(-c2nc(Nc3ccncc3)c3ccccc3n2)n1 [GW855857] | 47 | 3 | 0 | 0 | 0 | 0 | 0 | 0 | 0 | 57
13 | Clc1cc(Cl)cc(Nc2ccnc(Nc3cc(Cl)cc(Cl)c3)n2)c1 [GSK175726] | 0 | 0 | 6 | 0 | 5 | 40 | 38 | 3 | 0 | 1
14 | CS(=O)(=O)c1ccc(-c2c(-c3ncn[nH]3)sc(N3CCOCC3)c2C#N)cc1 | 9 | 7 | 0 | 14 | 96.9 | 97.3 | 65 | 57 | 0 | 40
15 | Cc1cccc(-c2nc(Nc3cccc(C(N)=O)c3)c3ccccc3n2)n1 [GW876019] | 0 | 8 | 0 | 44 | 0 | 0 | 48 | 0 | 0 | 16
16 | COc1ccccc1-c1ccc2c(NC(=O)C3CC3)n[nH]c2n1 [SB-711239] | 1 | 0 | 0 | 45 | 0 | 25 | 23 | 0 | 0 | 17
17 | O=C(Nc1n[nH]c2cc(-c3cccc(F)c3F)ccc12)C1CC1 [SB-733894] | 3 | 25 | 17 | 15 | 0 | 0 | 0 | 19 | 8 | 100
